# Results from PubChem BioAssay (NCATS).
# Inconclusive results are not listed. A call without a number means that no potency is given here. Active and inactive are the calls of the source. Unless noted, calls come from the whole dose curve; as a rule, active = well fitted curve in the direction sought with a large enough effect; inconclusive = small, poorly fitted or top-dose-only effect, or another doubt; inactive = no such curve, though single readings can be large; an effect the other way counts as inactive or inconclusive.
# How the values were obtained:
# [1] = target: Cytochrome P450 3A4 (Homo sapiens) (UniProt P08684); test: qHTS Assay for Inhibitors and Substrates of Cytochrome P450 3A4 (AID 884); note: nearly all actives have a fitted effect of over 50% in size
# How it was run: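 Luminescent readout of luciferin produced by CYP3A4 (20 nM) dealkylation of Luciferin-PPXE, 25 uM (its KM). NADPH-driven reaction ran 60 min at RT after 10 min compound preincubation; data scaled to 57 uM ketoconazole as 100% inhibition.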
# [2] = Confirmation and Secondary Assay for Modulators of Hemoglobin Beta Chain Splicing at IVS2 654 locus (AID 910);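 note: HeLa cells stably carrying EGFP split by mutant beta-globin IVS2-654 intron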
# How it was run: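 HeLa cells stably expressing EGFP interrupted by β-globin IVS2-654 intron, seeded overnight in Opti-MEM/2% FCS, then treated 2 days at 37 °C. Restored splicing read as total peak GFP intensity per well by laser scanning cytometry (488 nm excitation, 500–520 nm emission); 500 nM antisense PNA as control.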
# [3] = Confirmation and Secondary Assay for Modulators of Hemoglobin Beta Chain Splicing at IVS2 705 locus (AID 930);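 note: HeLa cells stably expressing the EGFP-705 splicing reporter; GFP fluorescence per well restored by corrected splicing of the IVS2-705 intron in EGFP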
# How it was run: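 Per-well GFP, captured at 1 x 8 µm resolution with 488 nm excitation, served as the read-out for HeLa EGFP-705 cells incubated 2 days with test compound versus DMSO.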
# [4] = qHTS Assay for Lipid Storage Modulators (AID 1519; calls by dose curve); conditions: Drosophila S3 cells, BODIPY lipid droplet/cell ratio, laser cytometry, cells loaded with oleic acid; for activity change, negative = inhibition: at 57.5 µM (top of the series)
# How it was run: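 Cells seeded at 5,000 per well were treated with compounds over a concentration series and loaded with oleic acid (400 uM, as added). Lipid droplet fluorescence (488 nm excitation, 500-530 nm channel) was read by laser-scanning cytometry and normalized to 20 uM Triacsin C.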
# [5] = Counterscreen qHTS for small molecule stabilizers of the endoplasmic reticulum resident proteome: GLuc-NoTag assay (AID 1508627);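 note: SH-SY5Y cells given compound then 100 nM thapsigargin to empty ER calcium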
# How it was run: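 Counterscreen line: SH-SY5Y-GLuc-NoTag. Seed, 5 h; compound, 19 h; thapsigargin 100 nM, 4 h; 37C/5% CO2. Readout: secreted GLuc luminescence, coelenterazine 0.07x final, no lysis.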
# [6] = Cell Viability qHTS for small molecule stabilizers of the endoplasmic reticulum resident proteome (AID 1508629); conditions: cell viability counter-screen, 100 nM thapsigargin for final 4 h;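 note: human SH-SY5Y neuroblastoma cells carrying the GLuc-SERCaMP reporter; compound exposure about 46 h in total before the viability read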
# [7] = target: Calcium and integrin-binding protein 1 (Homo sapiens) (UniProt Q99828); test: Primary qHTS for Identification of Calcium Integrin Binding Protein 1 (CIB1) Competitor (AID 1508620);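 note: GST tagged CIB1 binding a fluorescein labelled alphaIIb integrin peptide tracer; top concentration of the series differs between compounds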
# How it was run: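 Fluorescence polarization competition: GST-tagged CIB1 (1 uM final) preincubated with compound 15 min at room temperature, then FITC-labelled alphaIIb peptide (100 nM final) added. After 15 min at room temperature, polarization read at Ex 480/Em 540.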
# [8] = test system: HIV-1 nucleocapsid protein NCp7 (binding to TG oligonucleotide); test: HIV Nucleocapsid (AID 346; call rule not given here;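 note: potency is the fitted concentration of half-maximal effect; potency is for inhibitors that block NC binding and lower polarization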); conditions: HIV-1 NC / fluorescein-TGTGTGTG probe, fluorescence polarization
# How it was run: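 Fluorescence polarization readout: labelled TG4xF oligo (10 nM) with 100 nM nucleocapsid protein, high-salt (250mM NaCl) Hepes pH 7.5 buffer containing zinc and fresh reducing agents. Compounds added by pin tool; incubation 1 hr, room temperature.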
# [9] = target: Lysosomal acid glucosylceramidase (Homo sapiens) (UniProt P04062); test: Glucocerebrosidase-p2 (AID 348; in the data active = potency below about 10 µM; note: potency is the fitted concentration of half-maximal effect); conditions: purified GBA, blue fluorogenic substrate, 40 min
# How it was run: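 Normal human glucocerebrosidase (0.2 nM) with blue fluorogenic substrate (80 uM final) in citrate/phosphate pH 5.9 with 10mM sodium taurocholate, 0.01% tween-20; 40 min RT, NaOH/glycine stop; fluorescence Ex 365/Em 440; AC50 from a titration from 0.6 nM upwards.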
# [10] = AP1 Signaling Pathway (AID 357; active = well fitted curve in either direction with a large enough effect, not every such curve was filed as active;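 note: ME-180 reporter cells stimulated with EGF at its EC50 level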)
# How it was run: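 Cells are seeded overnight, exposed to compound titrations and an EC50 level of EGF for 5 hours at 37 °C, then loaded with CCF4 dye for 2.5 hours. Beta-lactamase activity under the AP-1 element is read as a blue/green ratio.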
# [11] = target: Cytochrome P450 1A2 (Homo sapiens) (UniProt P05177); test: p450-cyp1a2 (AID 410; calls by dose curve)
# How it was run: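 20nM CYP1A2, 100uM Luciferin-ME (=Km), 100mM KPO4; cpd 10 min RT; +NADPH regen, 60 min RT; stop/detect 20 min; luminescence. Normalized to furafylline 57 uM = full inhibition.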
# [12] = Stat Signaling Pathway (AID 446; active = well fitted curve in either direction with a large enough effect, not every such curve was filed as active;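 note: ME-180 cervical cancer cells given 40 pM IL-6 alongside compound; SIE-controlled beta-lactamase reporter measured as 460/530 nm FRET emission ratio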)
# How it was run: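 Compound effects on IL-6-induced STAT reporter activity were measured in ME-180 cells. After overnight culture, cells were co-treated with 40 pM IL-6 for 5 hrs before beta-lactamase substrate loading at room temperature.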
# [13] = target: Glucocorticoid receptor (Homo sapiens) (UniProt P04150); test: GR-EFC Redistribution (AID 451; calls by dose curve; note: potency is the fitted concentration of half-maximal effect); conditions: CHO-K1 GR-EFC translocation, beta-gal luminescence, 2 h
# How it was run: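 CHO-K1 cells expressing nuclear EA and GR-ED fragments of b-gal; compounds titrated up to 46 uM final, 2 h at 37 C. GR nuclear translocation read as complemented b-gal luminescence after 1 h RT detection.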
# [14] = target: Mitogen-activated protein kinase 10 (Mus musculus) (UniProt Q61831); test: JNK3 AlphaScreen Assay (AID 530; active = well fitted curve in either direction with a large enough effect, not every such curve was filed as active;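 note: kinase came from lysate of stimulated human HepG2 cells; signal reports phosphorylation of biotinylated GST-cJun 1-79 at Ser73 with 10 µM ATP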)
# How it was run: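 HepG2 lysate (IL-1b/TNFa pre-activated) + biotin-GST-cJun 1-79 + anti-pSer73 cJun; cpd titration, 15 min RT; ATP 10 uM start; Tris pH 7.6, MgCl2, DTT, vanadate; beads in EDTA buffer; AlphaScreen.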
# [15] = target: 3',5'-cyclic-AMP phosphodiesterase 4B (Homo sapiens) (UniProt Q07343); test: qHTS Assay for Inhibitors of PDE-IV (AID 607; active = well fitted activation curve with a large enough effect in the main read-out, with a control signal flat, not every such curve was filed as active)
# How it was run: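 ACTOne HEK293 cells carry a modified cAMP-gated CNG channel and express endogenous PDE4; plated 1000 cells/well, compounds up to 22.9 uM final. Membrane-potential dye fluorescence (ex 535/em 590) was read; parental cells received 10 uM forskolin + 100 uM RO 20-1724.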
# [16] = Primary qHTS for small molecule stabilizers of the endoplasmic reticulum resident proteome: Secreted ER Calcium Modulated Protein (SERCaMP) assay (AID 1508630)
# How it was run: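 The SH-SY5Y reporter protocol was run at 3 concentrations up to 38.3 uM (primary) or 11 concentrations (follow-up): 16 h compound, 100 nM thapsigargin for 4 h, then extracellular luciferase luminescence.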
# [17] = NFAT Signaling Pathway (AID 444; active = well fitted curve in either direction with a large enough effect, not every such curve was filed as active;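 note: carbachol stimulus at about its EC50 of 1 µM final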); conditions: Jurkat NFAT-bla M1, carbachol, beta-lactamase ratio, 5 h; at 7.69 µM (top of the series)
# How it was run: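 Jurkat cells with NFAT-driven β-lactamase reporter and co-expressed M1 receptor, stimulated with carbachol (final 1 uM, ~EC50), compound titration, 5 h at 37 °C. CCF4 loaded 1 h at RT; 460/530 nm ratio gave %activity and AC50.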
# [18] = target: Cytochrome P450 3A4 (Homo sapiens) (UniProt P08684); test: qHTS Assay for Activators of Cytochrome P450 3A4 (AID 885); note: nearly all actives have a fitted effect of over 65% in size; note: potency is the fitted concentration of half-maximal effect
# How it was run: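 CYP3A4 activity: Luciferin-PPXE O-dealkylation, 25uM substrate, 200mM KPO4, RT throughout. Read-out is luciferase luminescence; higher values reflect activation.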
# [19] = target: Cytochrome P450 2D6 (Homo sapiens) (UniProt P10635); test: qHTS Assay for Inhibitors and Substrates of Cytochrome P450 2D6 (AID 891); note: potency is the fitted concentration of half-maximal effect; nearly all actives have a fitted effect of over 60% in size
# How it was run: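 Luminescent read-out of luciferin formed by 5 nM human CYP2D6 demethylating 30 uM Luciferin-ME EGE (Km level) over 60 min at room temperature after NADPH regeneration addition. Data normalized to full inhibition by 1.43 uM quinidine.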
# [20] = Confirmatory qHTS for small molecule stabilizers of the endoplasmic reticulum resident proteome: Secreted ER Calcium Modulated Protein (SERCaMP) assay (AID 1508628); note: nearly all actives have a fitted effect of over 40% in size; note: potency is the fitted concentration of half-maximal effect
# How it was run: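 GLuc-SERCaMP-expressing SH-SY5Y cells, pretreated 16 h with compound, are challenged with thapsigargin to empty ER calcium stores; after 4 h, coelenterazine is added directly to the medium and luminescence is imaged.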
# [21] = measured here: cell count channel max response
# [22] = measured here: lipid channel max response
# Chain of Lysosomal acid glucosylceramidase (Homo sapiens) (P04062 whole entry, looked up): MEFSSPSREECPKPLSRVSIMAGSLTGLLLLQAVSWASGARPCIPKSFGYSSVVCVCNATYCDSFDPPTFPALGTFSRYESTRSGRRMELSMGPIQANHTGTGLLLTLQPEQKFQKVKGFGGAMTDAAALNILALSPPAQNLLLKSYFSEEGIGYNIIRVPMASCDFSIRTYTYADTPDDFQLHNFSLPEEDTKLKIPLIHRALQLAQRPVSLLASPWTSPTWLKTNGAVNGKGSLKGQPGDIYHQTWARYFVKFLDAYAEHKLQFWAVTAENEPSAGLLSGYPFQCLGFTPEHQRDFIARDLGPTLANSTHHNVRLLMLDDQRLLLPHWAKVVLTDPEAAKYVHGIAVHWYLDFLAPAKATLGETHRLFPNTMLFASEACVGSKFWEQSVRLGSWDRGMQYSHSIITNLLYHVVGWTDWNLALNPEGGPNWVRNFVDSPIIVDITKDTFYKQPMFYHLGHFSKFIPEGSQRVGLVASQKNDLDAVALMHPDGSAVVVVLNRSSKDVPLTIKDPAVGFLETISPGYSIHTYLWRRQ
# Chain of 3',5'-cyclic-AMP phosphodiesterase 4B (Homo sapiens) (Q07343 whole entry, looked up): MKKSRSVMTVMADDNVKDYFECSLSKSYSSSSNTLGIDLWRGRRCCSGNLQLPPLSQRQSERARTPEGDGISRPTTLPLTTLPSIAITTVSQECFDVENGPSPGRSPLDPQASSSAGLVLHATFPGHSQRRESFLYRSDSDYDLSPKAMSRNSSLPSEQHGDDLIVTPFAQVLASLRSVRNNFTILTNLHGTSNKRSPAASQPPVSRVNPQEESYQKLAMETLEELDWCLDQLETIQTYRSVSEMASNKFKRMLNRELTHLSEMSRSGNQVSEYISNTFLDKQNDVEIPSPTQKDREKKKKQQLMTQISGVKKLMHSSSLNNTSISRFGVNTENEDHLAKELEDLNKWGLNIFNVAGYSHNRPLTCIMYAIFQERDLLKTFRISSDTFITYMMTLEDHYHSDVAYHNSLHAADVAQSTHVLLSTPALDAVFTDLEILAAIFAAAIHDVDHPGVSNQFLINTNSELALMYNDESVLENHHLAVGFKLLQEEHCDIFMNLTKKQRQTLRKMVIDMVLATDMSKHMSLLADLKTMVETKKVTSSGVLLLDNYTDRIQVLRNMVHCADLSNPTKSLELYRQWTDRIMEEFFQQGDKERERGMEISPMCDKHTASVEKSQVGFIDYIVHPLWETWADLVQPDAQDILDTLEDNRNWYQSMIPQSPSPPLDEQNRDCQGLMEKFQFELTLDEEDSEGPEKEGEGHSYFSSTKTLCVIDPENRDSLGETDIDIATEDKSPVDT
# Chain of Cytochrome P450 1A2 (Homo sapiens) (P05177 whole entry, looked up): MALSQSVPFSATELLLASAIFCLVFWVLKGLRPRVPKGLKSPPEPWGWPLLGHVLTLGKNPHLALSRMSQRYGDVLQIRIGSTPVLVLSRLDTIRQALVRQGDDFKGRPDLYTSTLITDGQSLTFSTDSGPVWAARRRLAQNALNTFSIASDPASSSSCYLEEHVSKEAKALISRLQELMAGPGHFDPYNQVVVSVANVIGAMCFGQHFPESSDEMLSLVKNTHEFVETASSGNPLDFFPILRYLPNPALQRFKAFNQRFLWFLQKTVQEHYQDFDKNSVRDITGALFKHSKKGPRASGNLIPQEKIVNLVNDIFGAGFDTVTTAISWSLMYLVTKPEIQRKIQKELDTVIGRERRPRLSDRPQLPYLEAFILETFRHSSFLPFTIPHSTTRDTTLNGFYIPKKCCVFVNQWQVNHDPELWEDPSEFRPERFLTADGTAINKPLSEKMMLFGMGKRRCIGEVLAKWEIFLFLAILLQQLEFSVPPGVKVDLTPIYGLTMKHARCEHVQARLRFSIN
# Chain of Glucocorticoid receptor (Homo sapiens) (P04150 whole entry, looked up, the tested form may be a part): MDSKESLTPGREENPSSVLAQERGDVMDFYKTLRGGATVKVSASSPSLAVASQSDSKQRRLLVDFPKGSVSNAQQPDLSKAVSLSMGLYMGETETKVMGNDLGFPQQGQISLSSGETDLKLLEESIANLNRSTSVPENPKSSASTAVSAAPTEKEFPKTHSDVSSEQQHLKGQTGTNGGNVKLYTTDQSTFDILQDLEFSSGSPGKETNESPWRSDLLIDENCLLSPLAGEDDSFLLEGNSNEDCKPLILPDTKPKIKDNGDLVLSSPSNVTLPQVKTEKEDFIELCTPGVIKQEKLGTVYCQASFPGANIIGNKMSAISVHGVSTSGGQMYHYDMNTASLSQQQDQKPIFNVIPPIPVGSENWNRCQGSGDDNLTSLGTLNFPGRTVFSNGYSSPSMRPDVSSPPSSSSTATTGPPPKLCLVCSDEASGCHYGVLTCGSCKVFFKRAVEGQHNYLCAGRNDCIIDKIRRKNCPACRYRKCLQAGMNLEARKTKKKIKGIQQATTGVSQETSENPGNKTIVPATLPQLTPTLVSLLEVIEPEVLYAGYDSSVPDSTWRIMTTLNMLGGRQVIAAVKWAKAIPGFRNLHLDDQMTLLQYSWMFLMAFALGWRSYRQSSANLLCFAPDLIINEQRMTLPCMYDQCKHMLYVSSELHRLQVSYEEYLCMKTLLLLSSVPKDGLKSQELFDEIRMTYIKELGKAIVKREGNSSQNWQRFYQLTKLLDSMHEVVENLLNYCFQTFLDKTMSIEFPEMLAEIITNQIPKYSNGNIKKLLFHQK
# Chain of Calcium and integrin-binding protein 1 (Homo sapiens) (Q99828 whole entry, looked up): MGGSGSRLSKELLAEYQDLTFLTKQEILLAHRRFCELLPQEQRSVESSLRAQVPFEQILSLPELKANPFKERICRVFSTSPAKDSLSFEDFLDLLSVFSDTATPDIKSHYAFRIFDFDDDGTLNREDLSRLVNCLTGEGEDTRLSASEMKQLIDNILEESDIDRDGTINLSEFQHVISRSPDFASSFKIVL
# Chain of Cytochrome P450 3A4 (Homo sapiens) (P08684 whole entry, looked up): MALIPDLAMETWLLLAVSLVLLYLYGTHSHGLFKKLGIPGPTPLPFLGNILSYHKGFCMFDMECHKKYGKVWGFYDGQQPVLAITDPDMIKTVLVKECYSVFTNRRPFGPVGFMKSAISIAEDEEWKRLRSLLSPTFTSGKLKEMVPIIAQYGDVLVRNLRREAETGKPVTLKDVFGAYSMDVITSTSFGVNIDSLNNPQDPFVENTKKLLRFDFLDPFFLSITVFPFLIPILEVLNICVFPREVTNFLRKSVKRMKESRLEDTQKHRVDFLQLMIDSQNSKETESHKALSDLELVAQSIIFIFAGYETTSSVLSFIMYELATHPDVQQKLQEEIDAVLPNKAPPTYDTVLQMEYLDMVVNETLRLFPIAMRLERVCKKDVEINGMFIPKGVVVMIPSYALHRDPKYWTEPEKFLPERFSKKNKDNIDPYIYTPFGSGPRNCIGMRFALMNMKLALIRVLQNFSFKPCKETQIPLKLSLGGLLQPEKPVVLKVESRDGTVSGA
# Chain of Cytochrome P450 2D6 (Homo sapiens) (P10635 whole entry, looked up): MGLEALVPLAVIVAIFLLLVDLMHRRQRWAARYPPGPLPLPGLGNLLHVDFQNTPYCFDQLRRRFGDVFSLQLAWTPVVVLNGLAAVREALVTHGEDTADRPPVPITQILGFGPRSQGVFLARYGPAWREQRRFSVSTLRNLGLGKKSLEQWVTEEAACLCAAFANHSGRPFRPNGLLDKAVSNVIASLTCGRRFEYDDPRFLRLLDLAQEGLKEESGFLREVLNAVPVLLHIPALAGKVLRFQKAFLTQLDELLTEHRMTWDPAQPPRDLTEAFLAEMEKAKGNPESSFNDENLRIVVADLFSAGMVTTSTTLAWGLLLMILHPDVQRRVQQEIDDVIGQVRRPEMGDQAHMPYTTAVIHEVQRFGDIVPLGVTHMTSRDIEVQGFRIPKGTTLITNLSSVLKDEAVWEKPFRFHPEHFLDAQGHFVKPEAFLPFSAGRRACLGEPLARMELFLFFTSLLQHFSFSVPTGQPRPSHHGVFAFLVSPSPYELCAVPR
smiles,measurement,setting,value
CC(=O)C1=C(O)C2C3c4c[nH]c5cccc(c45)CC3C(C)(C)N2C1=O (stereo not drawn),Potency,[1],inactive
same,Potency,[2],inactive
same,Potency,[3],inactive
same,"activity change, negative = inhibition",[4],8.13% (inactive)
same,max response,[4]; [21],15.9%
same,max response,[4]; [22],22.7%
same,outcome,[5],inactive
same,max response,[6],-5.15% (inactive)
CN1CCN(c2cnc3c(O)ccc(C(=O)O)c3c2)CC1,outcome,[7],inactive
COc1cccc(CNc2ccc(S(=O)(=O)Nc3nc(C)c(C)s3)cc2)c1O,outcome,[7],inactive
CCOc1ccc(CCNC(=O)c2cc3ncccc3n2Cc2cccc(C)n2)cc1OCC,outcome,[7],inactive
CCOc1ccc(CCNC(=O)c2ccccc2)cc1OCC,outcome,[7],inactive
c1cc(CN2CCCC3(CCNCC3)C2)ccn1,Potency,[8],> 20 µM (inactive)
same,Potency,[9],> 11.4 µM (inactive)
same,outcome,[10],inactive
same,Potency,[11],inactive
same,outcome,[12],inactive
same,Potency,[13],> 46 µM (inactive)
same,outcome,[14],inactive
same,Potency,[15],inactive
same,"activity change, negative = inhibition",[4],4.72% (inactive)
same,max response,[4]; [21],11%
same,max response,[4]; [22],17.7%
same,outcome,[5],inactive
same,max response,[6],27.2% (inactive)
O=S(=O)(Nc1ccccc1)c1ccc(NCc2ccc(Br)cc2O)cc1,outcome,[7],inactive
CC(=O)OC[C@]12C[C@H](OC(=O)CC(C)C)C(C)=C[C@H]1O[C@H]1[C@H](O)[C@@H](OC(C)=O)[C@@]2(C)[C@]12CO2,outcome,[16],inactive
O=S(=O)(Nc1cccc2ccncc12)c1ccc(NCc2cccc(Cl)c2O)cc1,outcome,[7],inactive
O=C(Oc1ccccc1)N1CCC2(CC1)CN(C(c1ccccc1)c1ccccc1)C2,Potency,[8],> 20 µM (inactive)
same,Potency,[9],> 11.4 µM (inactive)
same,outcome,[10],inactive
same,Potency,[11],inactive
same,"activity change, negative = inhibition",[17],-29.6% (inactive)
same,Potency,[13],> 46 µM (inactive)
same,outcome,[14],inactive
same,Potency,[15],inactive
same,Potency,[18],6.31 µM (active)
same,Potency,[19],7.94 µM (active)
same,"activity change, negative = inhibition",[4],-5.67% (inactive)
same,max response,[4]; [21],-3.18%
same,max response,[4]; [22],-5.43%
same,outcome,[16],inactive
Cc1nc2ccccn2c1P(=S)(c1ccccc1)c1ccccc1,outcome,[7],inactive
Cc1cccc(C)c1OP(=O)(OCc1c(-c2ccccc2)no[n+]1[O-])Oc1c(C)cccc1C,outcome,[7],inactive
c1cc(N2CCCC3(CCNCC3)C2)ccn1,Potency,[9],> 11.4 µM (inactive)
same,outcome,[10],inactive
same,Potency,[11],inactive
same,outcome,[12],inactive
same,Potency,[13],> 46 µM (inactive)
same,outcome,[14],inactive
same,Potency,[15],inactive
same,Potency,[18],inactive
same,"activity change, negative = inhibition",[4],4.41% (inactive)
same,max response,[4]; [21],13.5%
same,max response,[4]; [22],21.3%
same,Potency,[20],14.1 µM (active)
Cc1cccc2nc(NC3=NC(c4[nH]ncc4Cl)C4=C(CCCC4=O)N3)oc12 (stereo not drawn),outcome,[7],inactive
C[C@@H]1O[C@@H](O[C@H]2CC[C@]3(C=O)C4CC[C@]5(C)[C@@H](C6=CC(=O)OC6)CC[C@]5(O)[C@@H]4CC[C@]3(O)C2)[C@H](O)[C@H](O)[C@H]1O (stereo partly drawn),outcome,[16],inactive
O=C(O)[C@@H]1CSC(c2cccnc2)N1 (stereo partly drawn),outcome,[5],inactive
same,Potency,[20],inactive
same,max response,[6],25.6% (inactive)
CC[C@]12CCCN3CCC4(c5ccccc5NC4C(C(=O)O)C1)C32 (stereo partly drawn),outcome,[16],inactive
CCOc1ccc(CCNC(=O)c2cc3ccccc3n2Cc2cccc(C)n2)cc1OCC,outcome,[7],inactive
c1cnc(N2CCC3(CCNCC3)CC2)nc1,Potency,[8],> 20 µM (inactive)
same,Potency,[9],> 11.4 µM (inactive)
same,outcome,[10],inactive
same,Potency,[11],inactive
same,outcome,[12],inactive
same,Potency,[13],> 46 µM (inactive)
same,outcome,[14],inactive
same,Potency,[18],inactive
same,"activity change, negative = inhibition",[4],5.39% (inactive)
same,max response,[4]; [21],13.8%
same,max response,[4]; [22],23.4%
same,outcome,[5],inactive
same,Potency,[20],inactive
same,max response,[6],1.49% (inactive)
CCOc1ccc(CCNC(=O)c2cc3ccncc3n2Cc2cccc(C)n2)cc1OCC,outcome,[7],inactive
